# Reference: the supplement of paper PMC10127200
# Where a name gives a salt, the structure may show the parent alone.
# Columns and labels:
# Experiment in all cases: Euclidean distance of Cell Painting phenotypic profile (signed KS, 77 features) to DMSO centroid (dimensionless distance); 5 or 10 uM (library dependent); higher = stronger phenotypic change vs DMSO (phenoactivity)
# Details in all cases: 48 h
# 786-O = tested on: 786-O
# How it was run: (§1)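 At 10 or 5 uM, as set by the library, and 0.1% DMSO final, compounds were applied for 48 h to five cancer lines and one healthy fibroblast line. Stained cells were imaged confocally at 20X in 9 fields per well, and Harmony extracted 77 features scored as signed Kolmogorov-Smirnov statistics against vehicle wells on the same plate. Profiles underwent plate-position correction, correlation weighting and replicate averaging at the top dose. Phenoactivity is the Euclidean distance from each such profile to the median vehicle profile.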
# A549 = tested on: A549
# How it was run: as §1
# DU145 = tested on: DU145
# How it was run: as §1
# FB = tested on: FB
# How it was run: as §1
# HEPG2 = tested on: HEPG2
# How it was run: as §1
# OVCAR4 = tested on: OVCAR4
# How it was run: as §1
Compound,Euclidean distance (786-O),Euclidean distance (A549),Euclidean distance (DU145),Euclidean distance (FB),Euclidean distance (HEPG2),Euclidean distance (OVCAR4)
Cc1nc(C)c(Cl)c(O)c1Cl [Clopidol],0.853,1.1,0.432,1.15,0.83,1.61
CC(CCc1ccc(O)cc1)NCC(O)c1ccc(O)cc1 (centres undefined) [Ractopamine HCl],0.802,0.83,0.987,1.14,0.522,1.07
CC1=C(C(=O)O)N2C(=O)[C@@H](NC(=O)[C@H](N)C3=CCC=CC3)[C@H]2SC1 [Cephradine monohydrate],1.65,0.779,2.12,0.776,0.698,0.618
CCCC(=O)O[C@]1(C(=O)CCl)[C@H](C)C[C@@H]2[C@@H]3CCC4=CC(=O)C=C[C@]4(C)[C@]3(F)C(=O)C[C@@]21C [clobetasone butyrate],1.53,2.42,3.28,1.92,1.73,2.23
CC[C@H]1OC(=O)[C@H](C)[C@@H](O[C@H]2C[C@@](C)(OC)[C@@H](O)[C@H](C)O2)[C@H](C)[C@@H](O[C@@H]2O[C@H](C)C[C@H](N(C)C)[C@H]2O)[C@](C)(O)C[C@@H](C)CN(C)[C@H](C)[C@@H](O)[C@]1(C)O [Azithromycin],0.885,0.638,1.38,1.53,2.1,1.08
CCCc1nn(C)c2c(=O)[nH]c(-c3cc(S(=O)(=O)N4CCN(C)CC4)ccc3OCC)nc12 [Sildenafil Citrate],1.87,1.4,1.4,0.899,0.957,1.28
C[C@@H](OC[C@@]1(c2ccccc2)CC[C@]2(CCC(=O)N2)CN1)c1cc(C(F)(F)F)cc(C(F)(F)F)c1 [Rolapitant],1.23,1.85,1.34,1.17,1.3,1.41
C[n+]1cc2c3c(ccc2c2ccc4cc5c(cc4c21)OCO5)OCO3 [Sanguinarine chloride],5.34,5,7.6,6.48,4.82,5.76
CC(Cc1ccc(O)c(O)c1)C(C)Cc1ccc(O)c(O)c1 (centres undefined) [Nordihydroguaiaretic acid (NDGA)],1.19,0.902,1.27,1.54,1.06,0.861
NC(=O)NC1NC(=O)NC1=O (centres undefined) [Allantoin],0.856,0.693,1.19,0.801,3.52,1.68
Nc1ccc(C(=O)O)c(O)c1 [Sodium 4-Aminosalicylate],1.34,2.62,1.27,2.47,1.02,1.43
CN1CCN(c2ccc(C(=O)Nc3n[nH]c4ccc(Cc5cc(F)cc(F)c5)cc34)c(NC3CCOCC3)c2)CC1 [Entrectinib (RXDX-101)],5.06,3.73,4.31,5.6,5.43,4.97
COc1cc(-c2cc(-c3cccc(O)c3)cnc2N)cc(OC)c1OC,2.06,2.24,1.46,2.23,1.93,1.77
N#CC(c1ccc(Cl)cc1)c1c(Cl)cc(-n2ncc(=O)[nH]c2=O)cc1Cl (centres undefined) [Diclazuril],1.07,1.53,0.762,1.53,2.11,1.22
N#Cc1ccnc(N2C(=O)CC[C@H]2C(=O)N(c2cncc(F)c2)[C@H](C(=O)NC2CC(F)(F)C2)c2ccccc2Cl)c1 [Ivosidenib (AG-120)],0.973,0.609,1.95,1.1,0.986,1.55
CCCCCCCCCCCCCCCCOc1nc2ccc(C)cc2c(=O)o1 [Cetilistat],1,1.33,0.996,0.737,0.864,0.764
Cn1c([N+](=O)[O-])cnc1COC(N)=O [Ronidazole],1.13,0.834,0.687,1.01,0.646,1.59
CC(C)CCNC(=O)[C@H](CC(C)C)NC(=O)[C@H]1O[C@@H]1C(=O)O [Loxistatin Acid (E-64C)],1.6,2.18,1.48,1.04,1.44,1.5
CCc1ccc(OCc2ccccc2C(=O)Nc2ccc3nc(C)cc(N)c3c2)cc1,4.35,4.14,3.63,5.25,5.11,4.53
CN1CCC(NC(=O)c2cc(-c3c(O)cc(O)cc3Oc3ccc([N+](=O)[O-])cc3)on2)CC1,2.95,3.28,3.66,3.37,5.17,3.04

Compound,Euclidean distance (786-O),Euclidean distance (A549),Euclidean distance (DU145),Euclidean distance (FB),Euclidean distance (HEPG2),Euclidean distance (OVCAR4)
N#Cc1c(Oc2ccc(F)c(NC(=O)Cc3cccc(C(F)(F)F)c3)c2)ccc2nc(NC(=O)C3CC3)sc12,2.61,2.09,0.85,1.19,1.22,2.04
CC(C(=O)O)c1ccc(C(=O)c2ccccc2)s1 (centres undefined) [Tiaprofenic acid],1.13,0.629,0.684,0.967,0.859,0.857
O=C(O)c1cc(O)c2c(c1)[C@@H]([C@H]1c3cc(C(=O)O)cc(O)c3C(=O)c3c(O[C@@H]4O[C@H](CO)[C@@H](O)[C@H](O)[C@H]4O)cccc31)c1cccc(O[C@@H]3O[C@H](CO)[C@@H](O)[C@H](O)[C@H]3O)c1C2=O [Sennoside B],1.31,0.866,0.808,0.988,0.382,0.952
CN(C)CCC=C1c2ccccc2COc2ccccc21 [Doxepin HCl],1.22,1.14,1.36,1.45,0.967,2.09
CC(C)(C)c1cc(/C=C(\C#N)C(N)=S)cc(C(C)(C)C)c1O [Tyrphostin AG 879],1.54,1.46,0.926,0.967,0.81,1.01
Cn1c(=O)n(-c2ccc(C(C)(C)C#N)cc2)c2c3cc(-c4cnc5ccccc5c4)ccc3ncc21 [BEZ235 (NVP-BEZ235. Dactolisib)],3.77,3.79,1.66,2.82,0.961,4.78
COc1cc(N)c(Cl)cc1C(=O)NC1CCN(Cc2ccccc2)CC1 [Clebopride (malate)],1.13,0.613,1.21,1.12,0.547,0.852
CC(C)[C@H](NC(=O)[C@H](CC(=O)O)NC(=O)[C@H](CCCCN)NC(=O)[C@@H](N)CCCN=C(N)N)C(=O)N[C@@H](Cc1ccc(O)cc1)C(=O)O [Thymopentin],1.56,1.19,0.821,0.825,0.557,1.06
Cn1cc(-c2nc(N[C@@H]3CCCC[C@@H]3N)c(F)c3c2C(=O)NC3)cn1,2.54,2.93,2.88,2.99,1.85,2.99
CCCN(CCC)CCc1cccc2c1CC(=O)N2 [Ropinirole HCl],1.32,1.01,0.736,1.3,0.483,1.2
Cn1c(N2CCCCS2(=O)=O)nc(C(=O)NCc2ccc(F)cc2)c(O)c1=O,3.24,2.86,4.79,2.83,3.37,3.36
O=C(CCc1ccc(O)cc1)c1c(O)cc(O)cc1O [Phloretin],0.62,0.656,1.06,1.13,1.23,0.792
CC(=O)SCC(Cc1ccccc1)C(=O)NCC(=O)OCc1ccccc1 (centres undefined) [Racecadotril],1.61,0.894,0.905,1.14,0.452,1.68
Cn1cc(C2=C(c3ccc(Cl)cc3Cl)C(=O)NC2=O)c2ccccc21,1.92,0.949,1.79,1.57,1.08,1.01
CC(=O)OCC[N+](C)(C)C [Acetylcholine iodide],0.893,0.442,0.869,0.877,0.594,1.19
CN(C(=O)CN(CCO)CC(=O)N(C)C(C)(C)Cc1ccccc1)C(C)(C)Cc1ccccc1 [Oxethazaine],1.36,2.36,1.13,2.17,1.36,1.96
COc1cc2ncnc(Oc3cccc(NC(=O)Nc4cc(C(C)(C)C(F)(F)F)on4)c3)c2cc1OC,0.889,2.41,1.19,1.02,0.923,1.88
CS(=O)(=O)N1CCN(Cc2cc3nc(-c4cccc5[nH]ncc45)nc(N4CCOCC4)c3s2)CC1,2.85,2.71,1.63,2.18,1.4,1.83
Cc1nc2ccc(-n3ncc(C(=O)c4cc5ccccc5[nH]4)c3N)cc2[nH]1,2.53,2.28,1.14,3.31,1.73,1.67
